Max response data for 91 compounds are collected here from PubChem BioAssay AID2314 (National Center for Advancing Translational Sciences (NCATS), 2010).

In all, about 300,000 compounds went through this assay and about 37,000 (12%) were called active. The full list was thinned out, with actives kept by preference. Values without a mark were called inactive. Cut-off read from the data, not from the text of the source: active = max response mostly above about 13% (no sharp cut-off); inactive = mostly below about 14%.

The assay is described as follows: Cycloheximide Counterscreen for Small Molecule Inhibitors of Shiga Toxin. Note: read at 38.3 µM for the half of the compounds with a filed dose; 0% is about no effect. To be noted: cell reporter, cycloheximide protein synthesis inhibition counterscreen; stronger effect = higher value.
On to `O=C(NC1CCN(C(=S)Nc2ccc(Cl)cc2)CC1)C1CCCCC1`, for which the max response was -3.84%. To `CC1(C)O[C@@H]2C[C@@H]3[C@H]4C[C@@H](F)C5=CC(=O)C=C[C@]5(C)[C@@]4(F)[C@@H](O)C[C@]3(C)[C@]2(C(=O)CO)O1` belongs 7.66%. With `COc1ccc(-c2cc(C(=O)NCCCN3CCOCC3)no2)cc1` the figure was 2.58%; with `O=C(NCCc1ccccn1)c1cc(-c2ccc(Cl)cc2)nc2ccccc12`, -4.89%. For `COc1cccc(NC(=O)c2ccc(Cn3cc([N+](=O)[O-])cn3)o2)c1`, the max response was 1.95%.

`CC(=O)NNC1=Nc2ccccc2N(C)C(C)C1` (stereo unspecified): the max response was -2.23%.

`COc1ccc(NC(=S)N2CCCC(CO)C2)c(OC)c1` (stereo unspecified): the max response is -1.58%. To `CC1CCCCC1NC(=O)CSc1nnc(-c2ccncc2)n1CCCN(C)C` (stereo unspecified) belongs -2.68%; to `O=C(NCCCc1ccccc1)C1CCC(=O)N(CCc2ccc(Cl)cc2)C1` (stereo unspecified), 12% (active); to `COc1cccc2[nH]c(C(=O)NCCc3ccccc3)cc12`, 42.7% (active). For the compound `COc1ccc(NC(=O)CNC(=O)Cc2ccccc2)cc1OC`, the max response is -3.3%. For `O=C(Nc1ccccc1)Nc1ccc(C(F)(F)F)cn1`, the max response was 13%. Regarding `C/C(=C\c1ccccc1)C1NC(=O)c2c(sc3c2CCCC3)N1` (stereo unspecified), the max response is 36.6% (active). Turning to `COc1ccc(-c2csc3ncnc(N4CCN(S(=O)(=O)c5ccccc5C#N)CC4)c23)cc1`, the max response is -2.23%. With `Cc1cc(=O)cc(C)n1-c1ccc(Cl)c(Cl)c1`, the max response is -2.09%. For `FC(F)(F)c1nc(-c2ccccc2)ncc1-c1nnnn1-c1ccccc1`, the max response is -1.17%. Turning to `O=C(Nc1nc(-c2cccnc2)cs1)c1ccccc1F`, the max response was 45.8% (active). Take `COc1ccc(S(=O)(=O)Nc2ccc3c(c2)OCO3)cc1Cl`: the max response was 1.12%. For `O=C(CSc1cccc[n+]1[O-])c1ccc(-c2ccccc2)cc1`, the max response was 44.8% (active). As for `CCCCNC(=O)c1ccccc1NC(=O)C1=C(C)OCCS1`, the max response was 1.86%. With `CCC(Sc1nncn1C)C(=O)Nc1nnc(-c2ccc(Cl)cc2)s1` (stereo unspecified), the max response is 11.6%. As for `NC(=O)c1ccc(Nc2ccc3nonc3c2[N+](=O)[O-])cc1`, the max response was 6%. Take `C=CCn1c(SCc2ccc(C(=O)NCCO)cc2)nc2ccccc2c1=O`: the max response was 0.679%. In the case of `O=C(Cn1c(=S)nc2ccccn21)N1CCc2ccccc2C1`, the max response is 22.4% (active). As for `CC(C)=CCN1CCN(Cc2ccc(Oc3ncccn3)cc2)CC1CCO` (stereo unspecified), the max response was -1.38%. With `CCN(c1ccc2c(c1)OCO2)S(=O)(=O)c1cc(Br)cc2c1N(C(=O)C1CC1)CC2` the figure was 10.1%; with `Cn1sc(NC(=O)c2ccccc2)nc1=O`, 9.66%. `CC(=O)Nc1ccc(S(=O)(=O)NNC(=O)CCc2ccccc2)cc1`: the max response is 17.5%. To `COc1ccc(NC(=O)c2cc([N+](=O)[O-])ccc2NC(=O)CNC2CCCCC2C)c(OC)c1` (stereo unspecified) belongs -4.84%. Consider `Cc1cc(C(=O)OCC(=O)N2c3ccccc3NC(=O)C2(C)C)c(C)n1-c1ccccc1`, for which the max response is -2.79%.

For `O=C(CNC(=O)OCc1ccccc1)NC1CCCCNC1=O` (stereo unspecified), the max response was 1.1%.

As to `N=c1oc2ccccc2cc1C(=O)N/N=C/c1ccccc1`, the max response is 46.7% (active).

Take `CCOC(=O)C1(CCc2ccccc2)CCN(Cc2ccco2)CC1`: the max response is 8.52%. To `Cc1cnc(C)c(N2CCN(C(=O)C3CCC(=O)N(CCc4cccc(F)c4)C3)CC2)n1` (stereo unspecified) belongs -0.816%; to `COc1ccccc1-c1nnc(NC(=O)c2ccc3ncsc3c2)o1`, 66.2% (active); to `Fc1ccc(CSc2nnc(-c3cc4c(s3)-c3ccccc3CC4)o2)cc1`, 1.49%.

As for `O=C(NCCCn1ccnc1)C1CCCN(S(=O)(=O)c2cc(Cl)ccc2Cl)C1` (stereo unspecified), the max response is -4.82%. With `COc1ccc(-c2cn3ccc(C)cc3n2)cc1` the figure was -1.85%; with `CCc1ccc2c(c1)C(c1ccc([N+](=O)[O-])cc1)=NNC(c1ccccc1)=N2`, 33.3% (active).

`O=C(/C=C/Nc1ccccc1)c1cnc(-c2ccccc2)s1`: the max response was 1.67%.

In the case of `CN(C)C(=O)Cn1c(=O)n(S(=O)(=O)c2ccccc2)c2ccccc21`, the max response is -2.7%. `COC(=O)c1cc(NC2c3ccccc3C(=O)N2c2ccc(Cl)cn2)cc(C(=O)OC)c1` (stereo unspecified): the max response was 13.7% (active). Take `COc1ccc(-c2nn(CCC#N)cc2C(=O)O)cc1`: the max response was 0.75%. For the compound `CN(C)CCSc1nc(N)c2c3c(sc2n1)COC(C)(C)C3`, the max response was -2.73%. In the case of `O=S(=O)(NCc1ccco1)c1cnc(Cl)c(Cl)c1`, the max response was -2.82%. Take `CS(=O)(=O)N1CCN(C(=O)Cc2ccccc2)CC1`: the max response is -2.32%. As to `Cc1c(C)c2c(OCC(=O)NCCCO)cc3c(c2oc1=O)CCC(C)(C)O3`, the max response was 0.89%.

Turning to `C/C(=N\NC(=S)Nc1ccc(C)cc1)c1cc2ccccc2o1`, the max response is 20.6% (active).

Consider `COc1ccc2c(Cl)c(-c3nnco3)sc2c1`, for which the max response is 0.855%. In the case of `Nc1cc(N)nc(SCc2ccc(Cl)cc2)n1`, the max response was 15.3%. With `CCS(=O)(=O)n1nc(-c2ccc(OC)cc2)nc1SC` the figure was 23.6% (active); with `COc1ccc(-c2nc(CN3CCN(c4ncccn4)CC3)c(C)o2)cc1C`, -2.33%. For `COc1cc2ccccc2cc1C(=O)Nc1ccc(N2CCOCC2)cc1`, the max response was 8.83%. In the case of `CCOC(=O)C1C(c2ccc(Cl)cc2)NC(=S)NC1(O)C(F)(F)F` (stereo unspecified), the max response was -4.55%. Take `COc1cc(CN2CCN(Cc3ccc(C)cc3)CC2)c([N+](=O)[O-])cc1OC`: the max response is -2.69%. For `O=C(Nc1cccc(F)c1)c1ccc(S(=O)(=O)N2CCCC2)cc1`, the max response was -1.88%.

For `Cc1ccnc(N2CCN(C(=O)CSc3nc4ccccc4nc3N3CCCCC3)CC2)c1`, the max response is -5.65%. For `Cc1ccc2nc(-c3ccccn3)cc(C(=O)Nc3ccc4c(c3)OCO4)c2c1`, the max response is 20.8%. Regarding `O=c1[nH]c(SCc2cccc(F)c2)nc2ccccc12`, the max response is 0.0734%. Regarding `NC(=O)c1cc(S(=O)(=O)N2CCCC2)ccc1OCc1ccc(F)cc1`, the max response was 8.59%.

For the compound `COc1ccccc1NC1=NC(c2ccc(Cl)cc2)N=C(N)N1` (stereo unspecified), the max response is 2.63%. With `Cc1ccc(O)c(CCc2ccccc2)n1` the figure was 17.6% (active); with `COc1cc2c(cc1OC)C(C)N(S(=O)(=O)c1cnc(Cl)c(Cl)c1)CC2` (stereo unspecified), 11.2%; with `COc1ccc(OCc2nnc3n2N=C(c2ccccc2)C(CC(=O)O)S3)cc1` (stereo unspecified), -4.15%. With `N#Cc1cc([N+](=O)[O-])ccc1Oc1cccc(/C=N/NC(=O)c2ccc(Cl)cc2)c1` the figure was -2.97%; with `Cc1ccc(NC(=O)Cc2nnc(SCC(=O)Nc3nncs3)n2C)cc1`, -3.09%; with `CCN(CC)CCNc1nc(-c2ccc(OC(F)F)cc2)c(C)s1`, -2.43%. Regarding `Nn1c(SCc2ccccc2)nnc1C1CCCCC1`, the max response is 38.2% (active). On to `Cn1nnc(NC(=S)NC(=O)c2ccccc2)n1`, for which the max response is 10.8%. For the compound `O=C(CCn1nnc2ccccc21)OCC(=O)c1ccc([N+](=O)[O-])cc1`, the max response was -6.28%.

As to `Cc1ccc(C(=O)Nc2nnc(-c3cccs3)s2)cc1C`, the max response was 13.9%.

Regarding `CC(C)c1cc(C(=O)O)n[nH]1`, the max response is 10.8%. `O=C(N/N=C/c1ccccn1)c1cccc(NC(=O)c2ccc(Cl)cc2)c1`: the max response is 13%.

Turning to `Cc1noc(C)c1S(=O)(=O)Nc1cc(C(F)(F)F)ccc1N1CCOCC1`, the max response was 1.06%. For `O=C(O)C1CCC(CNS(=O)(=O)c2ccc(Br)cc2)CC1` (stereo unspecified), the max response is -3.43%. Consider `Cc1ccc(-c2noc(C3CCCN(C(=O)c4cccc(Cl)c4)C3)n2)o1` (stereo unspecified), for which the max response was 47.3% (active). In the case of `O=C(NCCCn1ccnc1)c1cc(-c2ccccc2)on1`, the max response is 27.9% (active). With `CN(/C(=N/S(=O)(=O)c1cccs1)c1ccccc1)c1ccc(O)cc1`, the max response is 11.5%. With `CC(C)=C(NC(=O)c1ccco1)C(=O)NCCc1nc2ccccc2[nH]1`, the max response is -2.53%. In the case of `COC(=O)Nc1ccc(S(=O)(=O)Nc2cc(OC)nc(OC)n2)cc1`, the max response is 8.38%. For `CCc1ccc2[nH]c(=O)c(Cc3ccccc3)c(O)c2c1`, the max response is 0.407%.

In the case of `CC1CCN(C(=O)/C(=C\c2ccccc2F)NC(=O)c2ccccc2)CC1`, the max response is 8.12%. For `Cc1ccccc1-c1nc(CS(=O)(=O)CC(=O)N2CCc3ccccc3C2)c(C)o1`, the max response is 0.61%.

As for `O=C(O)CCc1cccnc1`, the max response was 2.51%. With `Cc1ccc(SCCC(=O)NC(C(C)C)C(C)C)cc1`, the max response is 1.28%.

Take `CCOc1ccc(Nc2oc(Cc3ccccc3)nc2C#N)cc1`: the max response was 31.6% (active). To `COc1ccc(N2CCN(C(=O)CN3C(=O)COc4ccccc43)CC2)cc1` belongs -4.68%. As to `CCS(=O)(=O)c1cc([N+](=O)[O-])c(Sc2ccccc2N)s1`, the max response is 52.5% (active). Turning to `Cc1cc(/C=N/n2cnnc2)c(C)n1-c1cccc(C(=O)O)c1`, the max response is 4.01%.

As to `O=S(=O)(c1ccc(Cl)cc1)N1CCCN(c2ccc(C(F)(F)F)cn2)CC1`, the max response was -1.58%.

On to `CCn1cc(/C=C2/SC(=S)NC2=O)c(C)n1`, for which the max response is 2.94%.
